The whole screen tested about 31,000 sequences, of which about 1,400 (4.5%) were called active.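 Rule for the calls: active = median seed-adjusted z-score above 1 or below -1; inactive = the rest.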 The entries come from a sample that favours actives as a whole.

The nature of the test: Novel Modifiers of Survival Motor Neuron (SMN) Protein: Gene Identification via Genome-wide siRNA Screen.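 Note: luminescence tracks full-length SMN protein made from the SMN2 reporter.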 As to conditions: HEK293T SMN2-luciferase reporter, siRNA knockdown, 72 h; actives lie on both sides. The method, boiled down: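 Luciferase signal, proportional to full-length SMN made from an SMN2 cDNA reporter in stable HEK293T cells, was read 72 h after siRNA reverse transfection. Values were expressed as MAD scores after non-targeting-control normalization and log10 conversion; seed analysis flagged off-targets.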
On the technique in general: A reporter such as luciferase makes a cellular process visible.
With GGAUUGCCCAGGGUUCCUATT against DGKQ, the median seed-adjusted z-score is -0.0985 (inactive). With GCACAGAGGAACGAACUAATT against PSMC5 the figure was -1.06 (active); with GGAUCAGUAAUAUACCACATT against MTFMT, -0.0119 (inactive). With GACUUACUUAGAUAUGAGATT against ZNF568 the figure was 0.501 (inactive); with CGGAAAAUCAGCAACAUCATT against EPS8L2, -0.497 (inactive). With AGAUCUAUGAGAUUGAACATT against PRKAG3 the figure was -1.03 (active). As for ACAUGGUUAUUCCCAGUGATT against AKR1CL2, the median seed-adjusted z-score was -0.949 (inactive).

Turning to GGAUCUCACAGGUUCCGUUTT against LARS2, the median seed-adjusted z-score is 0.25 (inactive). With AGAAAGGUUUUACUACAAUTT against POLR2C the figure was -2.95 (active); with GCAAGAAACUCCACCCUUUTT against RGS3, 0.065 (inactive); with GGUAAAGAAUUCUCCGGAATT against FUS, 0.92 (inactive). Under GGAGAGUGGUGAUCGGAUATT against MYOM3 stands -0.012 (inactive).

In the case of CGUGGAAUACUAGAGCAAATT against ACTL6A, the median seed-adjusted z-score is 1.11 (active). Under CUACUUAAGUGUGAUAAUATT against OCLN stands 0.232 (inactive). With CAGUCGACCAGUACAUCAATT against PMS1 the figure was 0.0538 (inactive).

Take GCCCAAACUGAGUACAACUTT against PLA2G10: the median seed-adjusted z-score was 1.07 (active).

With CGCCAUCUGUGUAACUUCATT against CARD9, the median seed-adjusted z-score was -0.325 (inactive). As for CAACAUAUCUGCACAGGUATT against FLVCR2, the median seed-adjusted z-score is -0.336 (inactive). Under GGGACUAGCUCUUCGCAUATT against PTGER3 stands -0.321 (inactive); under GAUCUGUGCUAUACUGACATT against EFTUD2, -1.25 (active); under GCAGGAUUGUGAUCCACCATT against PCGF3, 0.876 (inactive). With GCUUAUCCAUUGGAACUGUTT against NEK9 the figure was 0.0698 (inactive); with GCUUUUCCAUUAUAAGGCATT against FOXE1, -0.316 (inactive). Under CCACCCGGACGAUAUCUUUTT against PPARA stands 0.113 (inactive); under GGACUUCUUUUGUCAUGCATT against BCKDHB, 0.366 (inactive); under GAAUGGUCGUGGAUUCACATT against MAPKAPK5, 0.489 (inactive). For GGAAGACUCAUUGAACAUATT against CASP1, the median seed-adjusted z-score was -0.331 (inactive). With CCCUUAGACUCUAAGCCCATT against HSD17B14 the figure was 0.386 (inactive). Under GAAUGACCUUGAACAAUGATT against ABTB2 stands 0.432 (inactive). Under GAUUAUAUUUGUCCAGCUATT against ESR2 stands -1.1 (active); under GAAUGUCCCUGCUCCACAATT against SNAI1, 0.0196 (inactive); under AGACCUAGCAUGGACCAGATT against GUCY2E, 0.61 (inactive).

Take CUUUCACACUCGACACUGATT against HOXA2: the median seed-adjusted z-score was 0.335 (inactive). Under GUCCCGCAGAUUCAACAAATT against SSBP3 stands 0.00592 (inactive). Under CCACGAAGAAUGGAUUGAATT against TRIO stands 0.42 (inactive).

For the sequence CCACGUCACCAGUACUAUATT against UBA1, the median seed-adjusted z-score is 1.34 (active).

With GCUUUCUAUCGAUCCUCAATT against ZNF681, the median seed-adjusted z-score was 0.271 (inactive). As to GCCUUCUGAUGGUAGAUCUTT against RANBP17, the median seed-adjusted z-score was -0.123 (inactive). Under CCCUGGACGCUGAUGAGUUTT against CAPS stands -1.25 (active); under CUGGAAGUGUUAUUCCUAATT against FOXD4L1, 0.271 (inactive). Under AUAUAUUGCUUGGAGAUGATT against STK16 stands 0.113 (inactive); under CGAUCAAUCCAACCGCACATT against MEIS3, 0.207 (inactive). In the case of GCUCCAAAUGGAGAGUGUATT against PRKCDBP, the median seed-adjusted z-score was 0.244 (inactive). With AGAACUCACCUCCUGAUUATT against YY1 the figure was 1.94 (active); with CUAUAUGAAUCACUAUACATT against ZNF181, -0.154 (inactive).

Turning to GGGUUACAGCUAAAAUUGUTT against OC90, the median seed-adjusted z-score was 0.216 (inactive). Under GCCGGCCUGUGAAAUAUGATT against MAP3K3 stands -0.182 (inactive). Under CGCGCAACAUCGUCAAGUATT against LPHN1 stands -1.03 (active). Under GCAGUUACCCGCAUACCAATT against CALCR stands -0.404 (inactive); under GGUUCUGAAAUGUUCGUCATT against ZDHHC22, 0.00446 (inactive); under CUAUUGUAAAAGUAUGGAATT against ARL6IP2, 0.274 (inactive).

Take GGUUUGGAAUGUUCGAGUUTT against SLC25A1: the median seed-adjusted z-score is 0.252 (inactive).

Turning to CCAUCGCAGAGGGAGAUAATT against USP43, the median seed-adjusted z-score was 0 (inactive). Take GCACAACACUCGCUCCAAUTT against GLT8D1: the median seed-adjusted z-score is 1.22 (active).

Turning to CGGUGGUGAAUGAAAGUCATT against FKBP14, the median seed-adjusted z-score was -0.455 (inactive). Under CCAAGCAAAUAGUAGAAGATT against CYLC1 stands 0.177 (inactive).

As for CAUCAGCACUAGCACCUCATT against ZNF213, the median seed-adjusted z-score is 1.37 (active). Consider AGACCGAACUGGUUUCGCUTT against CDKN2C, for which the median seed-adjusted z-score was -0.0789 (inactive). In the case of GGGAAGCCGCCUAUACCAATT against TK1, the median seed-adjusted z-score is -0.0562 (inactive). With GGACGUGACUUACAUAGUUTT against PRLR the figure was 0.394 (inactive).

In the case of CAAACGACCUUUGCCCAAATT against MED17, the median seed-adjusted z-score was -2.06 (active). Consider GAUGGACAUUGAUAGCGAUTT against DTX3L, for which the median seed-adjusted z-score is 0.0785 (inactive). With GGACGAUGUCUACAGCCUATT against SIN3B the figure was 0.509 (inactive). Under GUUCAAUACUUGAACACGATT against FFAR2 stands 0.146 (inactive); under GGAUGUCUAGAUUACAUUUTT against PDE12, 0.422 (inactive).

Consider GCGGUAAACUCGACACGUUTT against MARK3, for which the median seed-adjusted z-score was 0.271 (inactive). With GAAUAUCGGUUGGAUUAUATT against ITGAV the figure was 1.17 (active); with GGAGAAAAACUAUAUGAAUTT against ZNF585B, 0.158 (inactive). Under GGCUUUGAAUUCAAUCUAUTT against GPR149 stands -0.186 (inactive). In the case of GGACUUAACGGUAUCCAAATT against PCDHB10, the median seed-adjusted z-score was -0.09 (inactive). Take GCAACACCCAGGUAGUUUUTT against EIF4A1: the median seed-adjusted z-score is -1.05 (active).

On to ACAUGAUCAUCAGUGUGAATT against FABP4, for which the median seed-adjusted z-score is 0.227 (inactive). With CAGUAUCUAUUCACAAUGATT against TRNT1 the figure was 0.142 (inactive); with CGAUAGCACCUUCCUGUUUTT against GALT, 0.484 (inactive); with GGAUGUUCCAAAUCACGGATT against MBTD1, 0.0649 (inactive). With CGACAUCUCACUCAUGAAATT against SF3A3 the figure was -2.1 (active); with UGAGUUGCCCUGAUUUGAATT against AIF1, -0.0293 (inactive). With GGCCGGAGAUUAUCCUCAATT against MIXL1 the figure was -0.204 (inactive); with CUAAGAAUCUGCUUAGUAATT against CLDN5, 0 (inactive); with GGUUAUGAACUUUGGAUAATT against GPR103, 0 (inactive). Regarding CACGGAUUCUUGUUGGAAATT against RAB33B, the median seed-adjusted z-score was -0.758 (inactive).

Regarding GUGCCACCGGAGCUAGUAATT against KCNK4, the median seed-adjusted z-score was -0.446 (inactive).

In the case of GCAUUGGAACGAUUCUAAATT against CTPS2, the median seed-adjusted z-score was 1.08 (active).

As to CCUCCGUCCUGUUUAGGAATT against LCN2, the median seed-adjusted z-score was 0.123 (inactive). Under AGGACGGUGCAGUACAGAATT against ZBTB46 stands 0.0546 (inactive). Under CCAUUAACCACAUACCAGATT against TLR7 stands 0.189 (inactive); under AGAAGACCCGUAGACUGAATT against NEUROG2, -0.366 (inactive). Under CCGCAUAGCUCAUAGGAUATT against SMARCA2 stands -0.458 (inactive); under GGAAGAUUGUCGCUCCUCATT against TFAP2C, 1.28 (active); under GCAUCUUUCUGAGUUCACUTT against SLC22A11, 0 (inactive). For CAACCUACAUGUUUGCUGATT against SCARF1, the median seed-adjusted z-score is -0.324 (inactive).

With GGAGUUAUCUGGUGACAAUTT against UROS, the median seed-adjusted z-score was -0.248 (inactive). With UGACAGUGACGGAUGCUAATT against OPLAH the figure was -0.233 (inactive); with CCUCGACUAUUUUAAGACATT against UBA1, 1.34 (active). Under CUUGCAAUGUCGAAGCUUATT against CDH8 stands 0.169 (inactive); under ACAGCAUUGUCAUUAGACATT against UBR5, 0.114 (inactive); under GAGAUGCGCAAAUUCACUCTT against IP6K2, -0.193 (inactive).

With CAAGCUCUGAUAUACCGAATT against HIVEP1, the median seed-adjusted z-score is 0.532 (inactive). Under GACUCUUCUGACUAACAUATT against DACH1 stands 0.562 (inactive); under CAUUGGUUUUGAUGAGUAUTT against SNRPE, -2.77 (active). With CAUGCACGGAGAGCCCAAATT against RPUSD3 the figure was 0.303 (inactive); with UGCAGCCUCUCCAAACUUATT against SP6, -0.176 (inactive).

Take GGAUGAAAAAUACCGGUGUTT against UGT8: the median seed-adjusted z-score is 0 (inactive).

Turning to CAAGAACUACAGAUUCGUATT against PPP1R13B, the median seed-adjusted z-score was 0.0943 (inactive). With UGAACGCAGUCAUCCGGAATT against MAPK15 the figure was 0.0724 (inactive).

Regarding CAACGAUAUUUGGAUAUCUTT against DPP8, the median seed-adjusted z-score was -0.0209 (inactive). With GGACUACAAAGUCGACCAATT against NDUFB10 the figure was -0.39 (inactive); with AACUGAACAUAGCAGAAUUTT against ZNF85, -1.01 (active).

The values are drawn from PubChem BioAssay AID1347426 (Functional Genomics Laboratory (NCATS/FGL), 2020).
